From PubChem BioAssay AID2314 (National Center for Advancing Translational Sciences (NCATS), 2010)
In all, about 300,000 compounds went through this assay and about 37,000 (12%) were called active. No stated cut-off is given here; in the data, active means max response mostly above about 13% (no sharp cut-off); inactive means mostly below about 14%. The sample as a whole holds a higher share of actives than the screen did.

Assay: Cycloheximide Counterscreen for Small Molecule Inhibitors of Shiga Toxin; further: read at 38.3 µM for the half of the compounds with a filed dose; 0% is about no effect
Conditions: cell reporter, cycloheximide protein synthesis inhibition counterscreen; hits give high values
With CCOc1cc(/C=C2/C(=N)N3OC(C)=CC3=NC2=O)ccc1OC the max response was 4.64% (inactive).
For Cc1ccccc1/[N+]([O-])=C/c1ccncc1, the max response was 9.27% (inactive).
In the case of CCOC(=O)c1ccc(NC(=O)Cc2cccs2)cc1, the max response is reported as 33% (active).
For CC(=O)c1c(C)[nH]c(C(=O)OCC(=O)NCCC(C)C)c1C, the max response was -1.49% (inactive).
For COC(=O)Cn1nc(-c2ccccc2)c2cc(Cl)ccc21, the max response was -2.04% (inactive).
In the case of COc1cc(NC(=S)NCc2ccco2)c(OC)cc1Cl, the max response is reported as -2.3% (inactive).
With Cc1cccc(OCC(O)Cn2c(N3CCCCC3)nc3c2c(=O)[nH]c(=O)n3C)c1 (centres undefined) the max response was 14.8% (inactive).
In the case of O=C1Nc2ccc([N+](=O)[O-])cc2C1=Nc1cccc(CO)c1, the max response is reported as -2.88% (inactive).
In the case of O=C(Nc1cccc(NC(=O)c2ccco2)c1)c1cnccn1, the max response is reported as 6.96% (inactive).
With Cc1cccc(OCC(=O)Nc2ccc(C(=O)O)cc2NC(=O)COc2cccc(C)c2)c1 the max response was 2.91% (inactive).
With COc1ccc(-n2nc(C(=O)NCC(=O)N3CCN(c4ccccc4OC)CC3)c3ccccc3c2=O)c(OC)c1 the max response was 24.9% (active).
For O=C(Nc1ccn(Cc2ccccc2)n1)c1n[nH]c([N+](=O)[O-])c1Cl, the max response was 47.7% (active).
With Cc1cccc(-n2cc(CN3CCN(C(=O)c4ncn[nH]4)CC3)c(-c3cccc(F)c3)n2)c1 the max response was 20.6% (active).
For O=C(COC(=O)/C=C/c1ccc2c(c1)OCO2)NC1CCS(=O)(=O)C1 (centres undefined), the max response was 2.81% (inactive).
With CCOC(=O)CSc1nnc(-c2ccc([N+](=O)[O-])cc2)o1 the max response was -0.444% (inactive).
For COc1ccc(N(CC(=O)NC2CCCCC2)S(=O)(=O)c2c(C)[nH]c(=O)[nH]c2=O)cc1, the max response was -1.68% (inactive).
For O=C(Nc1cccc(Cl)c1)c1cc(S(=O)(=O)N2CCCCC2)c[nH]1, the max response was 1.01% (inactive).
In the case of COc1ccc(Cn2c(O)c(/C=C3/C=CC=N3)c(=O)[nH]c2=O)cc1, the max response is reported as 1.33% (inactive).
For CCOC(=O)C1C/C(=C\C(C)=O)c2cccc(C(F)(F)F)c2O1 (centres undefined), the max response was -2.62% (inactive).
In the case of Cc1ccc(-n2c(SCC(=O)NCCC3=CCCCC3)nc3n[nH]c(C)c3c2=N)cc1Cl, the max response is reported as -7.25% (inactive).
For CC(C)(C)NCc1cc(Br)ccc1OC1CCCC1, the max response was -4.63% (inactive).
With COc1ccc(NC(=O)C(C)N2c3cccc4cccc(c34)S2(=O)=O)c(OC)c1 (centres undefined) the max response was -5.29% (inactive).
With CC(=O)Nc1ccc(NC(=O)CN2C(=O)COc3ccc(S(=O)(=O)N4CCCCC4)cc32)cc1 the max response was -11.2% (inactive).
With CS(=O)(=O)c1sc2nc(-c3ccccc3)cc(-c3ccccc3)c2c1N the max response was -3.03% (inactive).
In the case of COc1ccc(CC(=O)Nc2ccc(C(=O)NC(C)(C)C)cc2)cc1, the max response is reported as 7.23% (inactive).
In the case of COc1ccc(C(=O)C[n+]2ccc(C)cc2)cc1, the max response is reported as 0.721% (inactive).
For CC(C)NC(=O)c1ccc(Cl)cc1Cl, the max response was 8.78% (inactive).
For CCN(CC)CC(=O)Nc1sc2c(c1C(=O)c1ccccc1C)CCC2, the max response was -2.82% (inactive).
In the case of CCCCc1nc2cc(C(=O)N3CCCCC3CCO)ccc2o1 (centres undefined), the max response is reported as 45.9% (active).
In the case of CC(C)CC(=O)c1c[nH]c(C(=O)NCc2ccccc2)c1, the max response is reported as -3.39% (inactive).
For CC(=O)NC(=S)NNC(=O)c1ccc(Br)cc1, the max response was 12.5% (inactive).
For COc1cccc(OC)c1OCCN1CCN(C(=O)c2ccco2)CC1, the max response was -3.58% (inactive).
With CCCCNC(=O)CCNC(=O)c1ccc(C(C)(C)C)cc1 the max response was 5.17% (inactive).
With Cc1nc(-c2ccc(NC(=O)c3cccs3)cc2)cs1 the max response was 23.7% (active).
With O=C(c1cccs1)C1C(c2ccc(Br)cc2)NC(=S)NC1(O)C(F)(F)F (centres undefined) the max response was 29.2% (active).
In the case of Cc1ccc2nc(Nc3ccccc3O)nc(-c3ccccc3)c2c1, the max response is reported as 0.615% (inactive).
For Cc1ccc(S(=O)(=O)NCCSC(C)(C)C)cc1, the max response was 1.94% (inactive).
For COC(=O)C1=CN(c2ccc(F)c(F)c2)C=C(C(=O)OC)C1c1ccc([N+](=O)[O-])cc1, the max response was 4.1% (inactive).
For c1ccc(CSc2nnc(-c3ccco3)n2Cc2ccccc2)cc1, the max response was 27.8% (active).
For CN(C)c1ccc(Nc2c3c4c(cccc4n(C)c2=O)C(=O)c2ccccc2-3)cc1, the max response was 3.88% (inactive).
For CN=c1scc(-c2cc(OC)ccc2OC)n1/N=C/c1c(C)[nH]c2ccccc12, the max response was 15.1% (active).
For COc1cccc(NC(=O)Cc2ccc(C)cc2)c1, the max response was 27.5% (active).
With O=S(=O)(Nc1nccs1)c1ccc2c(c1)OCCO2 the max response was 13.4% (inactive).
For O=C(CN1CCN(c2ncc(C(F)(F)F)cc2Cl)CC1)Nc1ccc2c(c1)OCO2, the max response was 2.27% (inactive).
With CCC1Oc2ccccc2N(CC(=O)NCCCN2CCN(CC)CC2)C1=O (centres undefined) the max response was -1.43% (inactive).
In the case of COCCOC(=O)C1=C(C)NC(=O)NC1c1cc2c(cc1Br)OCO2 (centres undefined), the max response is reported as -5.73% (inactive).
In the case of COc1ccc(NC(C(=O)Nc2cccc(C(C)=O)c2)c2ccccc2)cc1 (centres undefined), the max response is reported as 12.5% (active).
In the case of O=C(NCCc1ccccc1)C(=O)NCC1OCCN1S(=O)(=O)c1cccs1 (centres undefined), the max response is reported as 8.94% (active).
With COc1cc(CO)c(C2(CO)CCCC2)cc1OC the max response was -4.97% (inactive).
With COc1ccc(OC)c(NC(=O)CN(C)CCOc2ccc(Br)cc2)c1 the max response was -3.46% (inactive).
In the case of CCc1nnc(NS(=O)(=O)c2ccc(NC(=S)NC(=O)c3cccs3)cc2)s1, the max response is reported as 0.706% (inactive).
With CCN(CC)CCN(C(=O)c1cc(Cl)sc1Cl)c1nc2cc3c(cc2s1)OCO3 the max response was 11.7% (inactive).
In the case of C(=N/N1CCN(c2ccccc2)CC1)/c1cccs1, the max response is reported as 36.9% (active).
With CCc1ccc(NC(=O)N2CCN(c3ccccc3)CC2)cc1 the max response was 12% (inactive).
With Cc1c(CN2CC[C@@H](N3CCN(c4ccccn4)CC3)[C@H](O)C2)[nH]c2ccc(F)cc12 the max response was 1.28% (inactive).
For CC(C)=C1SC(N2CCN(c3cccc(C)c3)CC2)=NC1=O, the max response was -1.33% (inactive).
In the case of CSc1nc(-c2ccco2)nn1C(=O)CCc1ccccc1, the max response is reported as -3.44% (inactive).
In the case of CCCCc1nc2cc(C(=O)NCCc3cnn(C)c3)ccc2o1, the max response is reported as 38.8% (active).
In the case of CCOC(=O)/C(C#N)=C/c1cn(CCC(=O)O)nc1-c1ccc(Br)cc1, the max response is reported as -0.95% (inactive).
In the case of COc1cc(C(=O)N2CCOCC2)cc(OC)c1OC, the max response is reported as -5.91% (inactive).
For Cc1nc2cc(-c3ccc(F)cc3)nn2c(N2CCOCC2)c1C, the max response was 16.4% (inactive).
In the case of O=C(CN(c1ccc2c(c1)OCCO2)S(=O)(=O)c1ccccc1)Nc1ccc2c(c1)OCO2, the max response is reported as 11.4% (inactive).
In the case of CC1CCCCN1C(=O)Cn1c(=O)oc2cc(S(=O)(=O)N3CCCCC3)ccc21 (centres undefined), the max response is reported as -1.34% (inactive).
With Cc1ccc(S(=O)(=O)N(C)C)cc1NC(=O)C1Cc2ccccc2CN1C(=O)c1ccco1 (centres undefined) the max response was -2.92% (inactive).
For COC(=O)c1sc(NC(=S)NC(=O)c2ccc(C)cc2)nc1C, the max response was 9.32% (inactive).
For O=C(CNCc1ccc(F)cc1)Nc1ccccc1-c1ccccc1, the max response was -4.19% (inactive).
In the case of Cc1cc(C)n(C(=O)c2ccc(S(=O)(=O)N3CCCC3)cc2)n1, the max response is reported as -2.32% (inactive).
With Cc1ccc(Cl)c(OCC(=O)NN2CCN(C)CC2)c1 the max response was -2.49% (inactive).
For COc1cc2c(C(=O)N3CCN(C)CC3)c(CSc3ccccc3)n(C)c2cc1Br, the max response was -3.14% (inactive).
In the case of N#Cc1cccc(Nc2c3c(nc4ccccc24)CCCC3)c1, the max response is reported as -8.08% (inactive).
For Fc1cc(F)c2nc(N3CCOCC3)sc2c1, the max response was 36.9% (active).
In the case of Cc1sc2ncn(CC(=O)NCCCC(=O)N(C)Cc3ccccc3)c(=O)c2c1C, the max response is reported as 0.104% (inactive).
For CCN(CC)CCNc1nc(-c2ccc(OC(F)F)cc2)c(C)s1, the max response was -2.43% (inactive).
With COc1cccc(-n2c(=S)sc3c(=O)n(-c4ccccc4C)c(SCC(=O)O)nc32)c1 the max response was -1.2% (inactive).
In the case of Cn1cc(CCC(=O)N2CCCC(C(=O)c3ccc(C(C)(C)C)cc3)C2)cn1 (centres undefined), the max response is reported as 7.09% (inactive).
For Cc1ccc(NC(=O)COc2ccc(/C=N\NC(=O)c3cccnc3)cc2)cc1C, the max response was 12.4% (inactive).
For O=C1Nc2cc(C(=O)N3CCN(c4ccc(F)cc4)CC3)ccc2NC1CSCc1cccc(F)c1 (centres undefined), the max response was 2.89% (inactive).
For CCOC(=O)c1c(-c2ccccc2)oc2cc(Br)c(O)cc12, the max response was -1.41% (inactive).
For Fc1ccc(/C=N/n2c(COc3ccccc3)n[nH]c2=S)cc1, the max response was -4.69% (inactive).
In the case of CSc1ccc(/C=N\NC(=O)CC(=O)NC(C)C)cc1, the max response is reported as 1.43% (inactive).
With CN(C)C(=O)c1coc2nc3ccccc3nc12 the max response was 4.74% (inactive).
In the case of COc1ccc(-n2c(C)cc(C(=O)CN3C(=O)NC4(CCc5ccccc54)C3=O)c2C)cc1 (centres undefined), the max response is reported as 3.03% (inactive).
In the case of O=C(CCCO)N/N=C/c1cc(Br)ccc1O, the max response is reported as -2.8% (inactive).
For NC(=O)C1=C[C@H](c2csc3ccccc23)C[C@H](OCc2ccc(CO)cc2)O1, the max response was 20.4% (active).
With Cc1ccc(S(=O)(=O)/N=C(\CN2CCOCC2)N2CCOCC2)cc1 the max response was -4.56% (inactive).
For Cc1nn(CCCC(=O)NCc2ccccc2Cl)c(=O)c2nccn12, the max response was -3.04% (inactive).
For Cc1nn(C)c(C)c1C(C)NC(=O)c1ccc(OC2CCN(Cc3ccccn3)CC2)cc1 (centres undefined), the max response was -1.08% (inactive).
For COCC1CCCN(C(=O)c2ccc3oc(C(C)C)nc3c2)C1 (centres undefined), the max response was 12.4% (inactive).
In the case of Cc1ccc(OCc2nc3ccccc3n2C)cc1, the max response is reported as 26.1% (active).
With CCC(=O)c1c[nH]c(C(=O)NCC2CCCO2)c1 (centres undefined) the max response was -0.953% (inactive).
In the case of Cn1c(S(=O)(=O)O)nc2ccccc21, the max response is reported as -1.42% (inactive).
For COc1nc(-c2ccc(Cl)cc2)ccc1-c1noc(-c2cccs2)n1, the max response was -1.17% (inactive).
For O=C(NCc1ccccn1)c1cc(-c2ccccc2Cl)on1, the max response was 38.8% (active).
With COc1ccc2c3c(c(=O)oc2c1)C1O[C@](CCCCN2C(=O)c4ccccc4C2=O)(Cc2c1ccc1ccccc21)O3 the max response was -1.56% (inactive).
